The nature of experiment [1]: antimalarial activity against Dd2 strain (AID 2302;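 active means growth inhibition above 50% at the single 2 µM test dose, taken to imply half-maximal potency below 2 µM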;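 further: 0% = DMSO untreated growth and 100% = chloroquine plus artemisinin killed control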). Conditions: P. falciparum Dd2 in RBCs, LDH growth readout, 72 h; at 2 µM; active compounds read high.
A short description of experiment [2]: HepG2 cytotoxicity, primary screen, cytotoxicity control for P. falciparum antimalarial project, cell-based, ATP luminescence (AID 2303;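 active means inhibition above 50%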;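 further: 0% = DMSO wells and 100% = digitonin-killed cells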). Particulars: HepG2 viability, 24-48 h, at 10 µM, active compounds read high.
For experiment [3], the target named is L-lactate dehydrogenase (Plasmodium falciparum (isolate CDC / Honduras)) (UniProt Q27743). The experiment in a line: PfLDH activity inhibition – cell lysate, 3D7 strain, counter-screen for P. falciparum growth inhibition project (AID 2304).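 Further: 0% = vehicle and 100% = reference inhibitor.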 Particulars: P. falciparum 3D7 crude extract, LDH APAD/NBT absorbance; at 2 µM; active compounds read high.
Experiment [4] in a line: inhibition of 3D7 malaria parasite growth – strain 3D7 (AID 2306).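 Further: 0% = DMSO wells and 100% = chloroquine plus artemisinin control wells.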 Conditions: P. falciparum 3D7 erythrocytic growth, LDH absorbance, 72 h; at 2 µM; active compounds read high.
Experiment [5] addresses Calcium-dependent protein kinase 1 (Plasmodium falciparum (isolate 3D7)) (UniProt P62344). The experiment is described as follows: PfCDPK1 kinase inhibitors, biochemical, TCAMS library (AID 1159585; cut-off not given, nearly all actives have IC50 up to about 0.98 µM;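 further: inhibitors leave more ATP so luminescence rises with inhibition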). Conditions: recombinant PfCDPK1, Kinase-Glo ATP depletion luminescence.
For experiment [6], the target named is Plasmodium falciparum protein kinase 6 (PK6, PF3D7_1337100) (UniProt Q8IDW1). The experiment in a line: PfPK6 kinase inhibitors, biochemical, TCAMS library (AID 1159586). Particulars: recombinant PfPK6, Kinase-Glo ATP depletion luminescence.
Experiment [7] deals with Protein kinase 7 (PK7), Plasmodium falciparum 3D7 (PF3D7_0213400) (UniProt Q7YTF7). The experiment is described as follows: inhibition of Plasmodium PK7 catalytic activity – biochemical, TCAMS antimalarial set, Kinase-Glo luminescence (AID 1159587). Conditions: recombinant PfPK7, Kinase-Glo ATP depletion luminescence.
The target of experiment [8] is Calcium-dependent protein kinase 4 (Plasmodium falciparum (isolate 3D7)) (UniProt Q8IBS5). The experiment in a line: PfCDPK4 kinase inhibitors, biochemical, TCAMS library (AID 1159588; cut-off not given, nearly all actives have IC50 up to about 0.91 µM). Conditions: recombinant PfCDPK4, Kinase-Glo ATP depletion luminescence.

Unmarked numbers belong to inactive results. For some of these results: Results with a measured potency or affinity are listed apart. Activity calls are given as the source filed them. Unless noted, how the calls were made is not given here.

Plasmodium falciparum protein kinase 6 (PK6, PF3D7_1337100), sequence (Q8IDW1 1-305): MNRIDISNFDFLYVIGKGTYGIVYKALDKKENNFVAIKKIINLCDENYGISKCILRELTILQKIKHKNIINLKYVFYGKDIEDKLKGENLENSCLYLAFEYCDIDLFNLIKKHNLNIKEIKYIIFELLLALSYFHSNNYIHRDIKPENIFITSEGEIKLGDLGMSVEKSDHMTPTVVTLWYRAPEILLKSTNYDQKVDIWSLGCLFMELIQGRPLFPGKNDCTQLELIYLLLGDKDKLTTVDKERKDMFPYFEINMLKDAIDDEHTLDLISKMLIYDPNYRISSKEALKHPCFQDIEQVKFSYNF
L-lactate dehydrogenase (Plasmodium falciparum (isolate CDC / Honduras)), sequence (Q27743 whole entry, looked up): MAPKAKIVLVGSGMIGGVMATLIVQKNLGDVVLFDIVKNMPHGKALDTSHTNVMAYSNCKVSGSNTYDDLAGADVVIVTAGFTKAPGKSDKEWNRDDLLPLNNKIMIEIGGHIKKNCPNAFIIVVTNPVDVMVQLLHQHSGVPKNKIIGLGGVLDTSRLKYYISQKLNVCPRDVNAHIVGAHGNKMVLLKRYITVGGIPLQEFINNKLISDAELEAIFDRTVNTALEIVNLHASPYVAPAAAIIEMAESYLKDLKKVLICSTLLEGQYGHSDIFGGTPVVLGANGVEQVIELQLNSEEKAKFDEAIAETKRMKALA
Protein kinase 7 (PK7), Plasmodium falciparum 3D7 (PF3D7_0213400), sequence (Q7YTF7 1-343): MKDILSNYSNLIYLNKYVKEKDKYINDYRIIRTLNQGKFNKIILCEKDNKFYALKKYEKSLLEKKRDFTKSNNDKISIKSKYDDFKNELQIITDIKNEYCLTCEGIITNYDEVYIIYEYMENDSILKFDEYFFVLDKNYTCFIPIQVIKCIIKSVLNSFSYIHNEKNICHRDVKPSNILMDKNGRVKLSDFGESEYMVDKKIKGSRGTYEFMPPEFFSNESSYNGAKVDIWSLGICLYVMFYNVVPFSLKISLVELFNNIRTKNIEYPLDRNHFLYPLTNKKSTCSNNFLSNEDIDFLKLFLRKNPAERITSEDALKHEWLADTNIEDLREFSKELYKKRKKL
Calcium-dependent protein kinase 1 (Plasmodium falciparum (isolate 3D7)), sequence (P62344 whole entry, looked up): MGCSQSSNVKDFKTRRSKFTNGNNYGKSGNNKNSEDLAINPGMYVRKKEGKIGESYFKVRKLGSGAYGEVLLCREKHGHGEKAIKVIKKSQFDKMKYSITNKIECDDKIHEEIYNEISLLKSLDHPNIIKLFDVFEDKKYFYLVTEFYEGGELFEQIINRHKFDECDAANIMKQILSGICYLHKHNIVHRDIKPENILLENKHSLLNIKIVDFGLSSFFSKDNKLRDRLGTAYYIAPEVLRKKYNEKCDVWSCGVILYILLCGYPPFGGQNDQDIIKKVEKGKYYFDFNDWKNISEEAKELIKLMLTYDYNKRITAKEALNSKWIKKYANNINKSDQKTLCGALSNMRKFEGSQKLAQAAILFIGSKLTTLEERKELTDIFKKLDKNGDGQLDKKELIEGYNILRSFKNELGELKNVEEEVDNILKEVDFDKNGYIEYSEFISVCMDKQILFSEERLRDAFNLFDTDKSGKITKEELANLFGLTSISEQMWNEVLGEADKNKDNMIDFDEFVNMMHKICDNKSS
Calcium-dependent protein kinase 4 (Plasmodium falciparum (isolate 3D7)), sequence (Q8IBS5 whole entry, looked up): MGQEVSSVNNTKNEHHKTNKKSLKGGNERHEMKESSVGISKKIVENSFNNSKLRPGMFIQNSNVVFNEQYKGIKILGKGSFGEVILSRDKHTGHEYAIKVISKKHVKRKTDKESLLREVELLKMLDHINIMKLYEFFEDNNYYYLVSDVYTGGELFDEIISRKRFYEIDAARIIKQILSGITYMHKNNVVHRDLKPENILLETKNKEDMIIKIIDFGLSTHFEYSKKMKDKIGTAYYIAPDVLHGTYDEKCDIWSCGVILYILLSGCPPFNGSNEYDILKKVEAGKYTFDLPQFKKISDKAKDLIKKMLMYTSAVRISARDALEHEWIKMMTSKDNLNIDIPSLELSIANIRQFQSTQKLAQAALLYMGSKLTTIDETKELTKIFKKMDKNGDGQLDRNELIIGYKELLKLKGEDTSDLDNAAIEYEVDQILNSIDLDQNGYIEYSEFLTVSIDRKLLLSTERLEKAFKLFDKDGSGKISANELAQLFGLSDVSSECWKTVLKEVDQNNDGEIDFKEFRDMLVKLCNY

For the molecule `CN1CCC[C@@H](Oc2cc3c(cc2Br)CCN3C(=O)Nc2ccc(-c3ccncc3)c(Cl)c2)C1`, the growth inhibition in experiment [1] is 64% (active); in experiment [4] it was 99% (active). Moreover, the values for the inhibition in experiment [2] and in experiment [3] were 26% and -7%, respectively. The result in experiment [5], in experiment [6], in experiment [7] and in experiment [8] was inactive.

Regarding `CN(C)CCCOc1ccccc1CN1CC[C@H](NC(=O)c2ccc(Cl)c(Cl)c2)C1`, the growth inhibition in experiment [1] was 54% (active); in experiment [4], 94% (active). Also, the inhibition in experiment [2] was 42%; in experiment [3], -3%. Further, the result in experiment [5], in experiment [6], in experiment [7] and in experiment [8] was inactive.

On to `Oc1ccc(-c2ccccc2)cc1CN1CCCCCC1`, for which the growth inhibition was 85% (active) in experiment [1] and 95% (active) in experiment [4]. Moreover, the inhibition in experiment [2] is 6%; in experiment [3], 2%. The result in experiment [5], in experiment [6], in experiment [7] and in experiment [8] was inactive.

Regarding `Cc1onc(-c2ccccc2)c1-c1nc(NCc2ccccc2Cl)no1`, the growth inhibition was 92% (active) in experiment [1] and 99% (active) in experiment [4]. The inhibition in experiment [2] is 2%; in experiment [3], -3%. In addition, the outcome in experiment [5], in experiment [6], in experiment [7] and in experiment [8] was inactive.

As for `CC(CCc1ccccc1)NCC(O)c1cccc(C(F)(F)F)c1` (stereo not given), the growth inhibition in experiment [1] is 98% (active); in experiment [4], 99% (active). Besides, the inhibition in experiment [2] is 18%; in experiment [3] it was 4%. Also, the result in experiment [5], in experiment [6], in experiment [7] and in experiment [8] was inactive.

In the case of `Oc1ccc(CCNc2nc(NCCCOc3cccc(CN4CCCCC4)c3Cl)nc(N3CCNCC3)n2)cc1`, the values for the growth inhibition in experiment [1] and in experiment [4] were 22% and 102% (active), respectively. Moreover, the inhibition in experiment [2] is 26%; in experiment [3], 5%. Moreover, the outcome in experiment [5], in experiment [6], in experiment [7] and in experiment [8] was inactive.

For the molecule `COc1ccc2ccccc2c1CON1C(N)=NC(N)=NC1(C)C`, the growth inhibition in experiment [1] is 5%; in experiment [4], 94% (active). Besides, the results for the inhibition in experiment [2] and in experiment [3] were 25% and -7%, respectively. The outcome in experiment [5], in experiment [6], in experiment [7] and in experiment [8] was inactive.

Consider `O=C(/C=C/c1ccc(Cl)c(Cl)c1)NC1CCC(CN2CCC(Cc3cc4ccccc4[nH]3)CC2)CC1` (stereo not given), for which the growth inhibition in experiment [1] was 74% (active); in experiment [4], 100% (active). In addition, the inhibition in experiment [2] was 99% (active); in experiment [3], -8%. Further, the result in experiment [5], in experiment [6], in experiment [7] and in experiment [8] was inactive.

With `CS(=O)(=O)CCNc1nccc(N2CCc3ncnc(Nc4ccc(OCc5cccc(F)c5)c(Cl)c4)c3C2)n1`, the growth inhibition is 100% (active) in experiment [1] and 101% (active) in experiment [4]. The inhibition in experiment [2] was 8%; in experiment [3], -4%. For the same molecule, the result in experiment [5], in experiment [6], in experiment [7] and in experiment [8] was inactive.

In the case of `O=c1[nH]nc(-c2ccc(N3CCCC3)c([N+](=O)[O-])c2)c2ccccc12`, the growth inhibition in experiment [1] was 39%; in experiment [4], 100% (active). Further, the inhibition was 2% in experiment [2] and -6% in experiment [3]. Moreover, the outcome in experiment [5], in experiment [6], in experiment [7] and in experiment [8] was inactive.

On to `CC(=O)c1ccc2c(c1)[C@H](NC(=O)c1cccc(Cl)c1Cl)[C@@H](CO)C(C)(C)O2`, for which the growth inhibition in experiment [1] was 44%; in experiment [4] it was 99% (active). For the same molecule, the figures for the inhibition in experiment [2] and in experiment [3] were 5% and 4%, respectively. For the same molecule, the result in experiment [5], in experiment [6], in experiment [7] and in experiment [8] was inactive.

Consider `CCCCCCCN1CC[C@@H](CCCc2ccnc3ccc(OCCC4CCNCC4)cc23)[C@@H](CC)C1`, for which the growth inhibition was 100% (active) in experiment [1] and 104% (active) in experiment [4]. Moreover, the inhibition was 94% (active) in experiment [2] and -4% in experiment [3]. The result in experiment [5], in experiment [6], in experiment [7] and in experiment [8] was inactive.

`COc1ccc(NC(=O)Nc2nc3ccccc3s2)cc1N1CCN(C)CC1`: the growth inhibition was 22% in experiment [1] and 95% (active) in experiment [4]. Besides, the values for the inhibition in experiment [2] and in experiment [3] were 6% and -1%, respectively. The result in experiment [5], in experiment [6], in experiment [7] and in experiment [8] was inactive.

As to `O=C(Nc1cccc(C(F)(F)F)c1)c1ccc(S(=O)(=O)NCC2CCCN2CC2CCCCC2)cc1` (stereo not given), the growth inhibition is 3% in experiment [1] and 98% (active) in experiment [4]. Also, the inhibition was 14% in experiment [2] and -5% in experiment [3]. In addition, the outcome in experiment [5], in experiment [6], in experiment [7] and in experiment [8] was inactive.

On to `O=C(NC1CCN(Cc2ccccc2O)C1)c1ccc(-c2ccccc2)cc1` (stereo not given), for which the growth inhibition was 25% in experiment [1] and 99% (active) in experiment [4]. The inhibition is -5% in experiment [2] and 4% in experiment [3]. Also, the result in experiment [5], in experiment [6], in experiment [7] and in experiment [8] was inactive.

Consider `O=C(NCCNc1ccnc2cc(Cl)ccc12)c1ccccc1F`, for which the growth inhibition is 98% (active) in experiment [1] and 99% (active) in experiment [4]. Besides, the figures for the inhibition in experiment [2] and in experiment [3] were 30% and 0%, respectively. In addition, the result in experiment [5], in experiment [6], in experiment [7] and in experiment [8] was inactive.

For the molecule `COc1ccc2nccc(NCC3(O)CCN(CC(O)c4ccc5c(c4)NC(=O)CS5)CC3)c2n1` (stereo not given), the values for the growth inhibition in experiment [1] and in experiment [4] were 3% and 100% (active), respectively. Besides, the inhibition was 3% in experiment [2] and 2% in experiment [3]. Moreover, the result in experiment [5], in experiment [6], in experiment [7] and in experiment [8] was inactive.

Consider `Oc1c(Br)cc2oc3c(c2c1CNCc1ccccc1)CCCC3`, for which the growth inhibition was 74% (active) in experiment [1] and 99% (active) in experiment [4]. For the same molecule, the inhibition in experiment [2] was -19%; in experiment [3] it was 0%. In addition, the outcome in experiment [5], in experiment [6], in experiment [7] and in experiment [8] was inactive.

As to `CC(C(=O)OCCOCn1cnc2c(=O)[nH]c(N)nc21)N(C)C(=O)OC(C)(C)C` (stereo not given), the growth inhibition in experiment [1] was -1%; in experiment [4] it was 87% (active). Also, the inhibition in experiment [2] was 28%; in experiment [3] it was 2%. In addition, the outcome in experiment [5], in experiment [6], in experiment [7] and in experiment [8] was inactive.

Turning to `Fc1cccc(COc2ccc(Nc3ncnc4sc(C#CC5CCCCN5)cc34)cc2Cl)c1` (stereo not given), the results for the growth inhibition in experiment [1] and in experiment [4] were 100% (active) and 101% (active), respectively. The inhibition in experiment [2] is 30%; in experiment [3], 3%. For the same molecule, the result in experiment [5], in experiment [6], in experiment [7] and in experiment [8] was inactive.

The values are drawn from PubChem BioAssay.
